# HepG2 viability = counter-screen for TGF-b inhibitors: cytotoxicity in HepG2 cells; HepG2 CAGA-GFP viability, ATP luminescence, 18 h; Potency, µM (top dose mostly 46.1 µM), for the others: at the top dose activity change, negative = cytotoxicity, actives largely listed as cytotoxic; 410,000 tested, 0.76% active; AID 588856
#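 HepG2 CAGA-GFP cells (1000/well, DMEM with 1% FBS) received compound, then TGF-beta at 500 pg/mL final, and were incubated 18 hours at 37 degrees C. Viability was read by CellTiter-Glo luminescence. Media-only wells were set as complete cell-killing and DMSO as no toxicity.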
# S2 tox = cell viability loss in ATXN counter-screen; AID 651635; Potency, µM (highest dose often 56.7 µM), most hits filed as cytotoxic; 400,000 tested, 0.49% active; S2 cells (HEK-293 line with an ATXN2-luciferase reporter) viability, CellTiter-Fluor protease fluorescence, 24 h; further: nearly all actives have a fitted effect of over 40% in size
# ATXN2 expr inh = ATXN2 expression inhibition; 360,000 tested, 0.72% active; HEK-293 ATXN2-luciferase reporter, luminescence, 24 h; AID 1745845; Potency, µM (doses to about 57 µM), inactives show at the top dose activity change, negative = inhibition, hits mostly inhibitors; further: on the % scale 0 is the no-effect control and ±100 the full control effect; nearly all actives have a fitted effect of over 55% in size
#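 ATXN2-luciferase reporter cells (luciferase flanked by upstream and downstream ATXN2 gene portions) were treated 24 h at 37 °C with compounds at up to 57 uM. SteadyGlo luminescence gave expression; GF-AFC fluorescence gave viability.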
# TGFb SMAD3 inh = blocks TGF-b signaling | HepG2 CAGA-GFP TGF-b/SMAD3 reporter, GFP fluorescence, 18 h; TGF-beta stimulated, 500 pg/mL final | Potency, µM (series often up to 46.1 µM), for the others: at the top dose activity, negative = inhibition, usual class: inhibitors | 410,000 tested, 1.2% active; further: on the % scale 0 is the no-effect control and ±100 the full control effect; nearly all actives have a fitted effect of over 65% in size
#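 HEPG2 CAGA-GFP cells (1000/well, DMEM with 1% FBS) were pre-incubated 2 h at 37 degrees C, given compound by pin tool, then stimulated with TGF-beta at 500 pg/mL final for 18 h before per-cell GFP fluorescence imaging.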
# DT40 TDP1 CPT = growth inhibition of DT40 Tdp1-/-;hTDP1 cells with camptothecin (screen for TDP1 inhibitors). chicken DT40 Tdp1-/-;hTDP1 cells + 20 nM CPT, ATP luminescence, 48 h. 420,000 tested, 12% active. AID 686979. Potency, µM (doses to about 46.2 µM), for inactives: at the highest dose activity change, negative = growth inhibition, usual class: inhibitors; further: on the % scale 0 is the no-effect control and ±100 the full control effect; nearly all actives have a fitted effect of over 55% in size
#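 Chicken DT40 Tdp1-/- cells stably complemented with human TDP1 were seeded at 400 cells/well in medium containing 20 nM camptothecin, exposed to pin-transferred compounds, and grown at 37 °C for at least 48 hr. Viability was read as ATP luminescence.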
# TDP1 cell noCPT = qHTS for Inhibitors of human tyrosyl-DNA phosphodiesterase 1 (TDP1): qHTS in cells in absence of CPT. DT40 Tdp1-/- hTDP1 cells, no CPT, ATP luminescence, 48 h. Potency, µM (series often up to 46.2 µM), for the others: top-dose activity change, negative = growth inhibition, hits mostly inhibitors. 420,000 tested, 15% active; further: on the % scale 0 is the no-effect control and ±100 the full control effect; nearly all actives have a fitted effect of over 55% in size
#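 Readout: luminescence from CellTiter-Glo after 30 min in the dark at RT. Cells: DT40 Tdp1-/- with stable hTDP1, 400/well. Exposure: compounds alone, ≥48 hr, 37 °C.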
# An asterisk follows results filed as active; i = inactive; ? = inconclusive; nt = no result given; [ ] = remark or other dose. An excerpt weighted towards active compounds, which were near 17% of everything screened. The call rests on the fitted dose curve; in most records, active means well fitted curve in the direction sought with a large enough effect; inconclusive means small, poorly fitted or top-dose-only effect, or another doubt; inactive means no such curve, though single readings can be large; an effect the other way counts as inactive or inconclusive. Potency means the concentration at half of the fitted maximal effect.
SMILES,HepG2 viability,S2 tox,ATXN2 expr inh,TGFb SMAD3 inh,DT40 TDP1 CPT,TDP1 cell noCPT
COc1cc(-c2nnc(SCC(=O)N3CCOCC3)o2)cc(OC)c1OC,-20%,i,-7%,-1%,5%,-11%
COc1cccc(C(=O)NCCS(=O)(=O)N2CCc3ccccc3C2)c1,0%,?,-2%,-4%,4%,5%
Cc1cccc(Nc2nc(N3CCCCC3)nc(N3CCCCC3)n2)c1,-31%,i,-12%,-10%,-18%,-15%
O=C(CN(C(=O)CSc1nnc(COc2ccccc2)o1)c1ccc(F)cc1)NC1CCCC1,-14%,i,-2%,-8%,?,?
CCCN1C(C(=O)c2ccccc2)=C(OC(=O)COc2ccc(C)cc2)c2ccccc2S1(=O)=O,-23%,nt,nt,?,4.1µM*,5.2µM*
CN(C(=O)CSc1nc2ccc(NC(=O)c3ccc(F)cc3)cc2s1)c1ccccc1,-26%,?,?,?,16µM*,15µM*
CC1=C(C(=O)NCc2ccccc2C)C2(CCCCCC2)OC1=O,-12%,nt,nt,?,?,-21%
CCC(C)CNC(=O)c1cccc(OC2CCN(CC(C)(C)C)CC2)c1 (centres undefined),-18%,i,-11%[11.3 µM],-3%,?,29µM*
CC(C)C(NC(=O)c1ccccc1)C(=O)N1CCN(C/C=C/c2ccccc2)CC1 (centres undefined),-25%,?,3%,-28%,?,?
CC1CCCCC12NC(=O)N(CC(=O)N1CCN(S(=O)(=O)Cc3ccccc3)CC1)C2=O (centres undefined),-18%,?,nt,0%,-20%,-26%
COc1ccc(COC(=O)c2cccc(S(=O)(=O)N3CCN(C(C)=O)CC3)c2)cc1F,1%,i,-7%,-7%,?,?
O=C(C1CCN(Cc2ccccc2O)CC1)N1CCN(Cc2ccc3c(c2)OCO3)CC1,-17%,i,-16%,-2%,-1%,1%
CCN(CC)C(=O)c1[nH]cnc1C(=O)N[C@@H](C)C(=O)OCc1ccccc1,-14%,i,-9%,?,?,10µM*
O=C(N/N=C/c1ccccc1[N+](=O)[O-])c1cccs1,-17%,i,36%,7%,8%,-14%
Cc1ccc2c(c1)-c1c(c(C(=O)N3CCN(c4cc(Cl)ccc4C)CC3)nn1C)CS2,-17%,i,-10%,-14%,?,18µM*
CN(C)c1ccc(/C=N/N=C(N)N)cc1[N+](=O)[O-],-31%,i,?,?,?,13µM*
CC(=O)Oc1ccc2c(c1)OC(c1ccccc1)CC21CC(C)(C)NC(=S)N1 (centres undefined),1%,i,-8%,3%,16µM*,12µM*
COc1cccc(-c2cncnc2NCCN2CCOCC2)c1,nt,nt,nt,nt,0.82µM*,2.9µM*
COc1ccc(NC(=O)C#Cc2ccccc2)cc1,27%,i,28%,?,21µM*,10µM*
Cc1ccc(C(=O)Nc2nc3ccc(S(C)(=O)=O)cc3s2)o1,-81%,i,2%,-14%,10µM*,12µM*
CCC(c1nnnn1-c1c(C)cccc1C)N1CCN(CCN2CCOCC2)CC1 (centres undefined),nt,i,8%,nt,-8%,-16%
CCCS(=O)(=O)N1CC(=O)N(c2ccc(Cl)cc2C)C(C)(C(=O)NC2CCCC2)C1 (centres undefined),-16%,nt,nt,-23%,-20%,-7%
COC(=O)[C@@]12C[C@@H](CC(=O)NCc3ccc(OC)c(OC)c3)C(=O)N(Cc3ccc4c(c3)OCO4)C1=CCC(C)(C)C2,nt,nt,nt,nt,15µM*,26µM*
CSc1ncc(C(=O)N2CCN(c3cc(C)ccc3C)CC2)c(C)n1,6%,i,-8%,-2%,21µM*,?
Cc1onc(-c2ccccc2Cl)c1NC(=O)NCc1cccs1,-61%,i,8%,-1%,13%,-13%
SMILES,HepG2 viability,S2 tox,ATXN2 expr inh,TGFb SMAD3 inh,DT40 TDP1 CPT,TDP1 cell noCPT
Cc1ccc([C@H]2N[C@]3(CCCN(Cc4ccc(Br)cc4)C3=O)[C@H]3C(=O)N(Cc4ccccc4)C(=O)[C@@H]23)cc1,-19%,i,-12%,-14%,21µM*,29µM*
CC(=O)N(Cc1ccc(F)cc1)Cc1nc2ccccc2c(=O)[nH]1,-4%,i,-24%,-26%,?,?
Cc1cc(NC2CCCCC2)nc(-c2ccccc2O)n1,-8%,i,15%,?,-21%,?
C=CCNC(=S)NNC(=O)COc1cccc(Cl)c1,0%,i,13%,?,-21%,?
CCOc1[nH]c(/N=C/c2ccco2)c(C#N)c1C#N,14%,i,0%,4%,21µM*,?
COc1cccc(N2CCN(c3ncnc4c3[nH]c3ccc(F)cc34)CC2C)c1 (centres undefined),-70%,10µM*,3.5µM*,?,1.6µM*,1.6µM*
CC(C)OCCCNC(=O)c1nn(C)c2c1CSc1ccccc1-2,-9%,nt,nt,-20%,?,21µM*
Cc1ccc(-n2c(C)cc(/C([O-])=C(/C(=S)Nc3ccc(F)c(Cl)c3)[n+]3ccccc3)c2C)cc1,-28%,i,-12%,-13%,23µM*,23µM*
CCCCNC(=O)O[C@@H]1C[C@@H]2CCN3C(=O)CCC[C@H]([C@H]1CC)[C@H]23,10%,i,4%,4%,14µM*,10µM*
O=S(=O)(NCc1ccc(F)cc1)c1ccc2[nH]c3c(c2c1)CCCC3,-103%,?,0%,18µM*,?,16µM*
Clc1ccccc1CNc1nc2ccccc2c2nc(-c3ccccc3)nn12,-27%,i,1%,?,-10%,-8%
O=C(Nc1ccc2nc(SCC(=O)N3CCOCC3)sc2c1)c1ccc(Br)cc1,-11%,nt,nt,-14%,?,2.3µM*
CC(C)C[C@H]1COCCS(=O)(=O)N1Cc1ccc(Cl)c(Cl)c1,-24%,i,-15%,?,?,?
CCOC(=O)C1CCN(Cc2ccc(OCc3ccccc3)cc2)CC1,-23%,i,6%,-16%,-24%,-14%
CCC1(C2CCN(Cc3ccc(OC)cc3)CC2)NC(=O)N(CC2COc3ccccc3O2)C1=O (centres undefined),nt,i,nt,nt,-16%[9.04 µM],?
NS(=O)(=O)c1ccc(N=Nc2c(=O)[nH]n3c(=O)c4c([nH]c23)CCCC4)cc1,7%,9.5µM*,-17%,9%,-6%,-16%
O=C(/C=C/c1cccs1)c1cc(Cl)ccc1O,-17%,?,6%,-1%,16µM*,?

# Screens: PubChem BioAssay, National Center for Advancing Translational Sciences (NCATS)
